Reference: PubChem BioAssay (NCATS)
Unmarked numbers belong to inactive results. How the calls were made is not given here.

System: HIV-1 nucleocapsid protein NCp7 (binding to TG oligonucleotide)
Assay: HIV Nucleocapsid (AID 346);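 further: potency is for inhibitors that block NC binding and lower polarization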
Settings: HIV-1 NC / fluorescein-TGTGTGTG probe, fluorescence polarization
Outline: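 Fluorescence polarization binding of 100 nM HIV-1 NC to 10 nM fluorescein-labelled TG4xF oligonucleotide. Buffer was Hepes pH 7.5 with 250mM NaCl, 1uM ZnCl2, TCEP and 2-mercaptoethanol. Compounds were incubated 1 hr at room temperature before the read.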
Potency means the concentration at half of the fitted maximal effect.

SMILES	Potency
COc1ccc(-c2nc3cnc(N4CCNCC4)nc3n(-c3ccccc3)c2=O)cc1	> 20 µM
COCCn1c(=O)c(CCc2ccccc2)nc2cncnc21	> 20 µM
CC(C)NC(=O)N1CC[C@@]2(CCCN(C(=O)c3csnn3)C2)C1	> 20 µM
N#Cc1cccc(-c2nccc(NCc3ccccc3)n2)c1	> 20 µM
O=C(c1ccncc1)N1CCC2(CC1)CCN(c1ccccc1)CC2	> 20 µM
Cc1ccccc1-c1cncnc1N1CCNCC1	> 20 µM
CCNc1ncc2ncc(=O)n(CCc3ccccc3)c2n1	> 20 µM
CCNc1ncc2nc(-c3ccc(OC)cc3)c(=O)n(CCOC)c2n1	> 20 µM
O=S(=O)(c1ccccc1)N1CCC2(CC1)CN(c1ccncc1)C2	> 20 µM
Clc1ccccc1-c1nc(NCc2cccs2)c2ccccc2n1	> 20 µM
O=C(c1cnccn1)N1CCC2(CCN(Cc3ccncc3)CC2)CC1	> 20 µM
CCNc1ncc2nc(-c3cc(F)cc(F)c3)c(=O)n(-c3ccc(OC)cc3)c2n1	> 4 µM
COc1ccc(-c2nc3cnc(N4CCOCC4)nc3n(C3CC3)c2=O)cc1	> 20 µM
CN1CCN(c2ncc3nc(-c4ccc(F)cc4)c(=O)n(C4CC4)c3n2)CC1	> 20 µM
O=C(c1csnn1)N1CCC[C@@]2(CCN(c3ccncc3)C2)C1	> 20 µM
O=C(c1ccncc1)N1CCC2(CCCN(c3ccccc3)C2)CC1	> 20 µM
CN(C)c1ncnc2ccc(-c3ccccc3C#N)cc12	> 20 µM
CN1CCN(c2cc(-c3ccccc3C(F)(F)F)ncn2)CC1	> 20 µM
CS(=O)(=O)Nc1cccc(-c2ccc3ncnc(NCc4cccs4)c3c2)c1	> 20 µM
O=C(Nc1cccc(F)c1)N1CC2(CCN(C(=O)c3cnccn3)CC2)C1	> 20 µM

SMILES	Potency
COc1ncc2nc(-c3cn(C)c4ccccc34)c(=O)n(CCC#N)c2n1	> 20 µM
Cc1ccccc1-c1cncnc1NCCN1CCOCC1	> 20 µM
COCCn1c(=O)c(C)nc2cnc(OC)nc21	> 20 µM
COc1ccc(Oc2ncc3nc(C)c(=O)n(CCC#N)c3n2)cc1	> 20 µM
COc1ccc(Oc2ncc3nc(-c4ccccc4)c(=O)n(CCC#N)c3n2)cc1	> 20 µM
O=C(c1ccncc1)N1CCC2(CCN(Cc3nccs3)CC2)CC1	> 20 µM
Cc1nc2cnc(N(C)C)nc2n(Cc2ccc(F)cc2)c1=O	> 20 µM
CN(C)c1ccc(-c2nc(NCCN3CCOCC3)c3ccccc3n2)cc1	> 20 µM
COc1ccccc1-c1cc(N(C)Cc2ccco2)ncn1	> 20 µM
COc1ccc(-c2nc3cnc(Oc4ccccc4)nc3n(C3CC3)c2=O)cc1	> 20 µM
O=C(Nc1ccccc1)N1CCC2(CC1)CCN(S(=O)(=O)c1ccccc1)CC2	> 20 µM
CC(C)NC(=O)N1CCC2(CC1)CCN(C(=O)c1cnccn1)CC2	> 20 µM
CC(=O)N1CCC2(CCCN(c3ccc(-c4ccccc4)cc3)C2)CC1	> 20 µM
CN1CCN(c2cc(-c3ccc(N(C)C)cc3)ncn2)CC1	> 20 µM
COc1cccc(-c2nc(N3CCN(C)CC3)c3ccccc3n2)c1	> 20 µM
O=C(c1ccco1)N1CCC2(CC1)CCN(C(c1ccccc1)c1ccccc1)CC2	> 20 µM
O=C(c1cccc(F)c1)N1CCC2(CC1)CN(c1ccncc1)C2	> 20 µM
N#Cc1cccc(-c2ccc3ncnc(NCc4cccnc4)c3c2)c1	> 20 µM
CN1CCN(c2ncc3nc(CCc4ccccc4)c(=O)n(CCC#N)c3n2)CC1	> 20 µM
COc1ncc2nc(-c3cc(F)cc(F)c3)c(=O)n(C3CC3)c2n1	> 20 µM

SMILES	Potency
COc1ccccc1CNc1cc(-c2ccccc2C(F)(F)F)ncn1	> 20 µM
Cc1nc2cnc(N3CCNCC3)nc2n(-c2ccccc2)c1=O	> 20 µM
CN(C)c1ncc2ncc(=O)n(CCc3ccccc3)c2n1	> 20 µM
O=C(Nc1ccccc1)N1CCCC2(CCN(C(=O)c3csnn3)CC2)C1	> 20 µM
Cc1ccccc1-c1ccc2ncnc(N3CCN(C)CC3)c2c1	> 20 µM
FC(F)(F)c1ccccc1-c1nccc(NCc2cccs2)n1	> 20 µM
COc1ccc(-c2nc3cnc(OC)nc3n(Cc3ccc(F)cc3)c2=O)cc1	> 20 µM
Cc1cnc(CNc2ccnc(-c3ccccc3Cl)n2)cn1	> 20 µM
Clc1ccccc1-c1cc(NCc2ccccc2)ncn1	> 20 µM
COC(=O)N1CCC2(CCCN(Cc3ccccc3)C2)CC1	> 20 µM
Cc1ccccc1-c1ccc2ncnc(N3CCOCC3)c2c1	> 20 µM
O=C(Oc1ccccc1)N1CCC2(CC1)CCN(c1ccccn1)CC2	> 20 µM
COc1ccc(-c2nc3cnc(N(C)C)nc3n(CCc3ccccc3)c2=O)cc1	> 4 µM
Clc1ccccc1-c1nccc(-n2ccnc2)n1	> 20 µM
COc1ccc(CNc2ncnc3ccc(-c4c(C)noc4C)cc23)c(OC)c1	> 20 µM
O=C(c1cnccn1)N1CCC[C@@]2(CCN(c3ccncc3)C2)C1	> 20 µM
Cc1cnc(CNc2cc(-c3ccccc3CN(C)C)ncn2)cn1	> 20 µM
Cc1cccc(CNc2ncnc3ccc(-c4cccnc4)cc23)c1	> 20 µM
COCCNc1ncnc2ccc(-c3ccc(N(C)C)cc3)cc12	> 20 µM
CNc1ncncc1-c1c(C)noc1C	> 20 µM
